Records with an inconclusive call do not appear. Unmarked numbers belong to inactive results. The source made the active and inactive calls. Calls follow the shape of the dose curve; as a rule, active = well fitted inhibition curve with a large enough effect; inconclusive = small, poorly fitted or top-dose-only effect; inactive = no such curve, though single readings can be large or run the other way.
Test: Confirmation assay for measurement of the activity of small molecule inhibitors on Zika virus induced Caspase-3 activity in human astrocytes
Conditions: ZIKV-induced caspase-3/7 luminescence, 6 h; series mostly up to 46.1 µM; activity, negative = inhibition: at the top concentration
From the text: National Center for Advancing Translational Sciences [NCATS] Johns Hopkins University School of Medicine Florida State University Assay Overview: Increase in the Caspase-3 activity indicates an activation of apoptosis cell death pathway caused by Zika virus infection in certain types of neuronal cells including human neural progenitor cells (hNPCs), astrocytes, and astrocytoma cell line (SNB-19). This cell-based caspase-3 activity assay measures the increased caspase-3 activity in the human astrocytes after a 6-hour Zika virus infection with a luminescence readout. A decrease in the luminescence signal in this assay by small molecule treatment indicates an inhibitory effect of that small molecule on the Zika virus induced caspase-3 activity that may correlate with its effect on reduction of Zika virus caused cell death.
Assay Protocol Summary: The medium for astrocytes contains AM basal medium (ScienCell, Cat.# 1801), AGS (ScienCell, Cat.# 1801), 10% FBS, and 1% Pen/Strep. A Caspase-Glo 3/7 assay kit (catalog number G8092; Promega, Madison, WI) was used to detect caspase-3 activity induced by Zika virus infection in human cells. The reagent mixture was reconstituted as described in the protocol from the manufacturer. Polystyrene tissue culture treated and PDL coated white plates were obtained from Greiner Bio-One (Monroe, NC). Cells were seeded in 384- or 1536-well assay plates and cultured at 37 C with 5% CO2 for 16 to 20 hours. The typical cell seeding density in the 1536-well plate assay is 350 cells/well in 3 ul medium for astrocytes in tissue culture treated plates. Compounds were added to cells and incubated for one hour before addition of ZIKV solution to cells (2 FFU/cell). After incubation at 37 C with 5% CO2 for 6 hours, the reagent mixture of Caspase-Glo 3/7 assay kit was added to each well, followed by incubation at room temperature for 30 minutes. The luminescence intensity of the assay plates was measured using a ViewLux plate reader (PerkinElmer). Data were normalized by using the cell-containing wells without ZIKV as a negative control (0% induction of caspase 3/7 activity) and wells containing ZIKV infected cells (Caspase-3 activity induced) as a positive control (100% induction of caspase 3 activity). The percentage inhibitions of the increased Caspase-3 activity by small molecule inhibitors were then calculated.
In the case of `O=c1oc2cc(O)ccc2s1`, the “activity, negative = inhibition” value is reported as -9.23%. With `O=c1c2ccccc2nc2n1CCc1c-2[nH]c2ccccc12` the Potency was 4.89 µM (active). In the case of `CN(C)c1ccc(/C=C2\C(=O)Nc3ccccc32)cc1`, the Potency is reported as 8.69 µM (active). With `CC1(C)Cc2c(sc(NC(=S)NC(=O)c3ccccc3)c2C(=O)O)CO1` the “activity, negative = inhibition” value was 11.8%. With `Cc1ccc(O)c(N=Nc2ccccc2)n1` the Potency was 1.73 µM (active). With `O[C@@H](COc1cccc2ncccc12)CN1CCN(C2c3ccccc3[C@@H]3[C@H](c4ccccc42)C3(F)F)CC1` (stereo not given in full) the “activity, negative = inhibition” value was 21.8%. With `Cc1ccc(C(=O)c2ccc(CC(=O)O)n2C)cc1` the “activity, negative = inhibition” value was -0.261%. In the case of `Oc1cc(O)cc(/C=C/c2ccc(O)c(O)c2)c1`, the Potency is reported as 6.9 µM (active). With `COc1cc2nc(-c3ccc(N4CCN(C)CC4)cc3)nc(NCCN3CCOCC3)c2cc1OC` the “activity, negative = inhibition” value was -9.03%. With `O=C(/C=C/c1ccc(O)cc1)c1ccc(O)cc1O` the Potency was 2.75 µM (active). In the case of `NC1CCC(Nc2nc(Nc3ccc(C(=O)N4CCCCC4)cc3)c3ncn(-c4cccc(F)c4)c3n2)CC1` (stereo not given), the “activity, negative = inhibition” value is reported as 55.7%. With `O=C(/C=C/c1ccccc1)NCCO` the “activity, negative = inhibition” value was -18.6%. For `CCCC(=O)OC[C@@H](OC(=O)CCC)[C@@H](OC(=O)CCC)[C@H](Cn1c2nc(=O)[nH]c(=O)c-2nc2cc(C)c(C)cc21)OC(=O)CCC`, the “activity, negative = inhibition” value was -26.4%. In the case of `CCCCCNC(=O)N1CCC(CN(Cc2ccc(Cl)cc2)Cc2ccc([N+](=O)[O-])s2)C1` (stereo not given), the “activity, negative = inhibition” value is reported as 17.4%. With `O=C(Nc1cc2cc[nH]c2cn1)c1ccccc1` the Potency was 4.35 µM (active). In the case of `COc1ccc(CC2=NN3C([C@@H](CCc4ccccc4)[C@@H](C)O)=NC(C)C3C(=O)N2)cc1OC` (stereo not given in full), the “activity, negative = inhibition” value is reported as -7.76%. In the case of `CS(=O)(=O)c1ccc(-c2cn3ccccc3n2)cc1`, the Potency is reported as 7.74 µM (active). In the case of `COc1ccc(NC(=O)/C=C/c2ccc(Cl)cc2)cc1`, the Potency is reported as 3.88 µM (active). With `CCOCCOC(=O)/C=C/c1ccc(OC)cc1` the “activity, negative = inhibition” value was -28.8%. In the case of `Cc1nc(N)sc1-c1ccnc(Nc2ccc(N3CCOCC3)cc2)n1`, the “activity, negative = inhibition” value is reported as -7.98%. For `Cc1c(C(=O)O)c(O)cc2c1C(=O)c1c(O)c([C@@H]3O[C@H](CO)[C@@H](O)[C@H](O)[C@H]3O)c(O)c(O)c1C2=O`, the “activity, negative = inhibition” value was -21.7%. With `O=C1C(Cl)=C(NCCN2CCOCC2)C(=O)c2ncccc21` the Potency was 6.15 µM (active). In the case of `O=C(Nc1ncc([N+](=O)[O-])s1)c1cccs1`, the Potency is reported as 1.95 µM (active). With `CCC(C(=O)O)c1ccc(N2Cc3ccccc3C2=O)cc1` (stereo not given) the Potency was 6.9 µM (active). In the case of `Cc1[nH]c(C=C2C(=O)Nc3ccccc32)c(C)c1CCC(=O)O`, the “activity, negative = inhibition” value is reported as -2.09%. With `CC(C)c1ccc2oc3nc(N)c(C(=O)O)cc3c(=O)c2c1` the Potency was 1.95 µM (active). With `COc1cc2nc(N3CCN(C(=O)C4CCCO4)CC3)nc(N)c2cc1OC` (stereo not given) the Potency was 10.9 µM (active). In the case of `CN(C)c1ccc2cc(C(=O)N[C@@H](CCCN=C(N)CCl)C(=O)NCc3ccccc3)ccc2c1`, the “activity, negative = inhibition” value is reported as -11.3%. In the case of `COc1ccnc2c1CCCCC2S(=O)c1nc2ccccc2[nH]1` (stereo not given), the “activity, negative = inhibition” value is reported as 54%. For `C[C@H](NC(=O)C(=O)Nc1ccccc1C(C)(C)C)C(=O)N[C@@H](CC(=O)O)C(=O)COc1c(F)c(F)cc(F)c1F`, the Potency was 0.245 µM (active). In the case of `CC(C)Oc1ccc2c(=O)c(-c3ccccc3)coc2c1`, the Potency is reported as 10.9 µM (active). For `O=C(O)CCC(=O)c1ccc(-c2ccccc2)cc1`, the Potency was 19.5 µM (active). In the case of `Nc1cc(C(F)(F)F)ccc1S`, the “activity, negative = inhibition” value is reported as -8.2%. With `CC(=O)Oc1cccc2c1C(=O)c1c(OC(C)=O)cc(C(=O)O)cc1C2=O` the Potency was 15.5 µM (active). With `O=C1c2ccccc2-[n+]2ccc3c([nH]c4ccccc43)c21` the Potency was 7.74 µM (active). For `CC(C)(C)COc1ccc(-n2cc(C(=O)O)cn2)cc1C#N`, the Potency was 7.08 µM (active). With `N[C@H](CSC(c1ccccc1)(c1ccccc1)c1ccccc1)C(=O)O` the “activity, negative = inhibition” value was 17.5%. In the case of `C[C@@H](O[C@H]1OCCN(Cc2n[nH]c(=O)[nH]2)[C@@H]1c1ccc(F)cc1)c1cc(C(F)(F)F)cc(C(F)(F)F)c1`, the “activity, negative = inhibition” value is reported as 123%. For `C[C@@H](N)c1ccc(C(=O)Nc2ccnc3[nH]ccc23)cc1`, the “activity, negative = inhibition” value was 0.169%. With `CCN1/C(=C/C=C/c2sc3ccccc3[n+]2CC)Sc2ccccc21` the “activity, negative = inhibition” value was 11.1% [at 23.8 µM].
